Holding throughout (test): NP40-soluble protein abundance relative to vehicle (solubility fold change) (ratio); higher = more soluble protein in presence of ATP
In assay [1] the target is T1, A6NG45|Q13162 (UniProt Q13162).
T1 sequence (whole entry): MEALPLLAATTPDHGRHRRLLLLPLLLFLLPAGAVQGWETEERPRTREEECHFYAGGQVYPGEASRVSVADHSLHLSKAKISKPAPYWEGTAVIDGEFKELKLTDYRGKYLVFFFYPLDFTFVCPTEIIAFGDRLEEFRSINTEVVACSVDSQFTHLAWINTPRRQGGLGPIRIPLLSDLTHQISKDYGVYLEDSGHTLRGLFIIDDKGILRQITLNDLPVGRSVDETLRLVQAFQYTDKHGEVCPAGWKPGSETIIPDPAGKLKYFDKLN
A digest of the protocol: (§1)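 Each value is a fold change relative to the detergent-processed vehicle, calculated per replicate from vsn-normalised intensities. Jurkat crude lysate received eight concentrations (0.1 to 10 mM) for 10 min at room temperature and 3 min at 37 °C, then was solubilised in 0.8% NP40 with benzonase (60 min, 4 °C). The ultracentrifuged supernatant was TMT-labelled and run by LC-MS/MS in three independent experiments.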

Assay [2] addresses T2, E7ET89|Q86UW9|Q86UW9-2 (UniProt Q86UW9).
T2 sequence (whole entry): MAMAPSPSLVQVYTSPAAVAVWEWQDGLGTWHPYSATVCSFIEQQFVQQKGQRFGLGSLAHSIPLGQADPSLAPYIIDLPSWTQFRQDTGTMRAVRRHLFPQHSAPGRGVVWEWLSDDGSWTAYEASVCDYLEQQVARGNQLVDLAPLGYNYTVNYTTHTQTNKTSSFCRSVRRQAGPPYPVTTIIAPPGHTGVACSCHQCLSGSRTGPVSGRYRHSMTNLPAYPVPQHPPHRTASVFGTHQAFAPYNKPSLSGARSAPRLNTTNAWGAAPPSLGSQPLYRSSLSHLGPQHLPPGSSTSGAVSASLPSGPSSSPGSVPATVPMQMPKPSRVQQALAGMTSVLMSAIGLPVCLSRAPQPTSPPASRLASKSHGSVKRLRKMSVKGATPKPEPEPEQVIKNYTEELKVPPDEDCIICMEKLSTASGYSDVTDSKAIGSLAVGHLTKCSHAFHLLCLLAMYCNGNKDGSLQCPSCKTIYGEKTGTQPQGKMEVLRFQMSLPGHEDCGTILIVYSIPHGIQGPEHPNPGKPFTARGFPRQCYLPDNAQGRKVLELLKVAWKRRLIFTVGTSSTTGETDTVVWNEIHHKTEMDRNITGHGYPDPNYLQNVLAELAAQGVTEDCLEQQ
The method in brief: as §1

In assay [3] the target is T3, F5GY05|A0A0D9SEJ5|Q96EK7 (UniProt Q96EK7).
T3 sequence (whole entry): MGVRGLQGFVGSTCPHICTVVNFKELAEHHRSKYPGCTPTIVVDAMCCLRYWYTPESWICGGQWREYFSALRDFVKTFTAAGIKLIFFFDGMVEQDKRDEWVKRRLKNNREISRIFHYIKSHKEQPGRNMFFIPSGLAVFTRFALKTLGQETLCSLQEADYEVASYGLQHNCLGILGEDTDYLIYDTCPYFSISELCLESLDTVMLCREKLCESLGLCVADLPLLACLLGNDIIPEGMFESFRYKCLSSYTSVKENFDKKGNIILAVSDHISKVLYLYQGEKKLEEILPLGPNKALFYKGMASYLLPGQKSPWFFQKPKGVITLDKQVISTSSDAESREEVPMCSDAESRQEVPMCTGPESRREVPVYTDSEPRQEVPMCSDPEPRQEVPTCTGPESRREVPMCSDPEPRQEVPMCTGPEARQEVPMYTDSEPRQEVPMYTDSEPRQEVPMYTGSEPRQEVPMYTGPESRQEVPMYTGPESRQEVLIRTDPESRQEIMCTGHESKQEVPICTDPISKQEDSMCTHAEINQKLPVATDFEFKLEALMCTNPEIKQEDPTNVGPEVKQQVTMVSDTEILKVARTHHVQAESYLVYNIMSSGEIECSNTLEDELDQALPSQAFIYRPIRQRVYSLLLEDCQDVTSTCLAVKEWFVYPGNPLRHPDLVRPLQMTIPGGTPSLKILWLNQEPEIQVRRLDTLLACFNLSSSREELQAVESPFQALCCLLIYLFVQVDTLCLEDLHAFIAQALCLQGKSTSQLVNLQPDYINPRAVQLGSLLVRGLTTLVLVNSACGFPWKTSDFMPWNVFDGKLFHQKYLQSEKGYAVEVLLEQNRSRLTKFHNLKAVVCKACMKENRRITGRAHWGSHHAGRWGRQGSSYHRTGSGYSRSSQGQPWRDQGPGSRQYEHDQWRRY
The method in brief: as §1

Assay [4] concerns the target T4, F5H514|O95267|O95267-2 (UniProt O95267).
T4 sequence (whole entry): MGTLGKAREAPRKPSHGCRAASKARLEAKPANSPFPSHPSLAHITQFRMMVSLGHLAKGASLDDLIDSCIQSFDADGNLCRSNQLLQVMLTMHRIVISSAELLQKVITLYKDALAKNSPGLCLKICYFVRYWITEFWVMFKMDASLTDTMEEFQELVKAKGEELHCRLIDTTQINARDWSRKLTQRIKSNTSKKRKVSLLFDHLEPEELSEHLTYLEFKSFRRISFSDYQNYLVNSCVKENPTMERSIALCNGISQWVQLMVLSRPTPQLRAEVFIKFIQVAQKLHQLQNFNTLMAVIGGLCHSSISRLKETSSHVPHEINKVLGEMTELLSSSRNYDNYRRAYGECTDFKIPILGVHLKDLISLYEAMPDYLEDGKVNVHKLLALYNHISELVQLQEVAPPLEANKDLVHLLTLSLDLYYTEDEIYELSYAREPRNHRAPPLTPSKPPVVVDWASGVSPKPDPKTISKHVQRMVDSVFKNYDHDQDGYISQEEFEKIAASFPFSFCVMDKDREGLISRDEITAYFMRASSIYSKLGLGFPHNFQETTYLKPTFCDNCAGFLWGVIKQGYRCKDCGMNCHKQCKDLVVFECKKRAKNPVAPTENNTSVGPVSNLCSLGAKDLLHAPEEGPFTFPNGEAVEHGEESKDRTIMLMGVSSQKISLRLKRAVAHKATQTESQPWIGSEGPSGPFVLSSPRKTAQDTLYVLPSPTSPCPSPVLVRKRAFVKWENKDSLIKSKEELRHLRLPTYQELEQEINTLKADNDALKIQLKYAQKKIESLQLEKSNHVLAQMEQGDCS
The method in brief: as §1

± gives the standard deviation of the averaged measurements. Targets with the largest changes are over-represented here; the source holds about 6,500 in all.

As for `Nc1ncnc2c1ncn2[C@@H]1O[C@H](COP(=O)(O)OP(=O)(O)OP(=O)(O)O)[C@@H](O)[C@H]1O` [adenosine triphosphate], the NP40-soluble protein abundance was 1.07 ± 0.057 in assay [1] (concentration: 1mM); 1.01 ± 0.042 in assay [1] (concentration: 2mM); 0.975 ± 0.041 in assay [1] (concentration: 4mM); 0.953 ± 0.07 in assay [1] (concentration: 6mM); 1.03 ± 0.034 in assay [1] (concentration: 8mM); 0.992 ± 0.033 in assay [1] (concentration: 10mM). The NP40-soluble protein abundance in assay [2] (concentration: 1mM) was determined as 0.936 ± 0.2; in assay [2] (concentration: 2mM), 1.09 ± 0.15; in assay [2] (concentration: 4mM), 1.05 ± 0.11; in assay [2] (concentration: 6mM) it was 1.04 ± 0.039; in assay [2] (concentration: 8mM) it was 1.03 ± 0.086; in assay [2] (concentration: 10mM), 1.04 ± 0.035. For the same molecule, the NP40-soluble protein abundance in assay [3] (concentration: 1mM) is 1.03 ± 0.013; in assay [3] (concentration: 2mM), 1.0493 ± 0.001; in assay [3] (concentration: 4mM), 1.07 ± 0.017; in assay [3] (concentration: 6mM), 1.06 ± 0.06; in assay [3] (concentration: 8mM) it was 1.07 ± 0.02; in assay [3] (concentration: 10mM) it was 1.08 ± 0.052. The NP40-soluble protein abundance in assay [4] (concentration: 1mM) amounted to 1.04 ± 0.12; in assay [4] (concentration: 2mM), 1.09 ± 0.046; in assay [4] (concentration: 4mM), 1.19 ± 0.15; in assay [4] (concentration: 6mM) it was 1.21 ± 0.13; in assay [4] (concentration: 8mM) it was 1.14 ± 0.065; in assay [4] (concentration: 10mM), 1.24 ± 0.15.
